Screening data: PubChem BioAssay, several laboratories
INS promoter inh – TRM-6 insulin promoter activity inhibition | TRM-6 cells (human fetal islet line), insulin promoter-eGFP reporter, imaging; reporter expression induced with tamoxifen | inhibition, % at 2 µM | 130,000 compounds, 0.9% hits | AID 1273;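 active = inhibition above the mean plus 3 SD, with well images judged a real hit on visual review, cut at about 60% in these data, passing the limit was not always enough; inconclusive = inhibition over the cutoff but images rejected on review; inactive = inhibition not above the cutoff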
Cl transport mod – modulates chloride dependent transport by human KCC2 | Q9H2X9 | KCC2 cells, thallium flux FluoZin-2 fluorescence | B-score of Tl+ flux slope (higher = more flux/activation; lower = inhibition) at 10 µM | 190,000 compounds, 2.2% hits;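 active = thallium flux slope and its plate-corrected score both differing from the plate sample mean at a set confidence after two filtering rounds, in either direction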;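 also: slope of fluorescence scaled to starting intensity during 10 to 20 s after thallium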
ROMK primary – human ROMK K+ channel modulation, primary screen; Tet-inducible ROMK, thallium flux fluorescence; actives lie on both sides; 130,000 compounds, 2% hits; B-score at 10 µM;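 active = signal ratio slope over the read window, or its plate-corrected B-score, at least 3 SD from the plate mean, either direction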;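 also: B-score of the F/F0 ratio slope over 7 to 12 s after thallium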
Target sequence (P48048 whole entry, looked up): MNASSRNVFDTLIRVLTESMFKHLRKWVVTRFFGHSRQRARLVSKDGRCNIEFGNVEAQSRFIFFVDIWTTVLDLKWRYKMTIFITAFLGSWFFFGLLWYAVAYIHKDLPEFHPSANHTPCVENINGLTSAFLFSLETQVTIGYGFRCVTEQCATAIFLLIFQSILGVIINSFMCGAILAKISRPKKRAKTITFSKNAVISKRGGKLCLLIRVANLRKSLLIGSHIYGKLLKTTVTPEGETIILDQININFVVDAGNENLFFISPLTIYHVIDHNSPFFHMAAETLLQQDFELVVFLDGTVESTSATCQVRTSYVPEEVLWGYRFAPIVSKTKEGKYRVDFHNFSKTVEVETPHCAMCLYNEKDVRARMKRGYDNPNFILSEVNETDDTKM
Insulin prom up – MIN6 insulin promoter up-regulation | z-score at 5 µM | 190,000 compounds, 0.3% hits | MIN6 insulin promoter-GFP reporter, high-content imaging; hits give high values;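 active = z-score above 3 at 5 µM with at least 500 cells counted in the well; inconclusive = wells under 500 cells, flagged as cytotoxic or low count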
L major viab – Leishmania major promastigote growth inhibition | Leishmania major promastigotes, resazurin fluorescence viability | inhibition, % at 10 µM | 200,000 compounds, 9% hits; in the data active = inhibition above about 50%;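 also: promastigotes grown with compound for 44 hours at 28 °C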
WT yeast gro inh – growth inhibition of WT yeast, mitochondrial fusion screen; mitochondrial fusion phenotypic screen, WT strain; inhibition, % at 10 µM; 190,000 compounds, 2.1% hits; in the data active = inhibition above about 58%; tested in S. cerevisiae
KCC2 sec1 – confirmation of human KCC2 transport modulators; normalised thallium flux (F/F0 slope) at 10 µM; shares compounds with Cl transport mod; HEK293-KCC2, thallium flux, FluoZin2 fluorescence; hits give high values; 3,700 compounds, 15% hits;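 active = thallium flux slope above the same plate's solvent-only control mean plus 3 SD; inconclusive = the two replicate wells disagree; inactive = no significant difference from solvent-only control wells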
KCC2 bumet counter – thallium flux despite bumetanide block in KCC2 cells, secondary assay 3. shares compounds with Cl transport mod. 3,700 compounds, 49% hits. normalized thallium flux at 10 µM. HEK293-KCC2 + bumetanide/ouabain, thallium flux FluoZin2; hits give high values;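 active = thallium entry rate above the same plate's blocked-transporter control wells by more than 3 SD; inconclusive = the two repeat wells disagree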;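 also: raw slope of fluorescence over initial fluorescence between 10 and 20 s after thallium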
KCC2 secondary2 – confirmation of human KCC2 transport modulators. shares compounds with Cl transport mod. HEK293-KCC2, thallium flux FluoZin2 fluorescence; actives lie on both sides; F/F0 rise rate, 10–20 s post-thallium. normalized thallium flux at 10 µM. 3,700 compounds, 23% hits. AID 1715;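 active = thallium flux slope more than 3 SD above or below the plate's solvent-only control mean, mostly below; inconclusive = the two repeat wells disagreed; inactive = no significant shift from solvent-only controls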
HEK293 Tl flux – counter-screen for KCC2 modulators: effect in parental HEK293 cells. thallium flux rate (normalised fluorescence) at 10 µM. AID 1716. shares compounds with Cl transport mod. thallium flux FluoZin2, ouabain; baseline-ratio fluorescence slope, 10–20 s after thallium. 3,700 compounds, 46% hits;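 active = thallium flux rate significantly above the same plate's solvent-only control wells, beyond their mean plus 3 SD; inconclusive = the two replicate wells gave conflicting results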
KCC2 ouabain – modulates human KCC2 on retest with ouabain; HEK293-KCC2, thallium flux FluoZin2 fluorescence; bidirectional: low = inhibitor, high = activator; shares compounds with Cl transport mod; raw Tl+ flux slope (below DMSO = inhibition, above = activation) at 10 µM; AID 1717; 3,700 compounds, 48% hits;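 active = thallium flux slope beyond 3 SD from same-plate DMSO control mean in most replicates, usually higher, sometimes lower; inconclusive = repeat tests gave conflicting results; inactive = no significant difference from controls in most replicates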;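 also: slope of initial-normalized fluorescence between seconds 10 and 20 after thallium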
HEK counter2 – parental HEK flux effect, counter-screen 2 | HEK293 parental, thallium flux FluoZin-2 fluorescence slope | shares compounds with Cl transport mod | thallium flux slope at 10 µM | 3,700 compounds, 33% hits;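 active = thallium flux slope above the same plate's solvent-control mean plus 3 SD in both duplicate wells; inconclusive = duplicate wells that disagreed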;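 also: run without ouabain in cells lacking the KCC2 cotransporter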
A number is an active result; n = inactive; u = inconclusive; x = no result given. In the library only some 12% were active in any assay of this set; here they are far more common.

SMILES	INS promoter inh	Cl transport mod	ROMK primary	Insulin prom up	L major viab	WT yeast gro inh	KCC2 sec1	KCC2 bumet counter	KCC2 secondary2	HEK293 Tl flux	KCC2 ouabain	HEK counter2
Cc1ccc(CNC(=S)N2CCOCC2)cc1	x	n	n	n	n	n	x	x	x	x	x	x
S=c1[nH]nc(C2(c3ccccc3)CCCC2)o1	x	-3.1	x	n	x	x	n	n	0.023	n	0.018	n
COC(=O)C(C)Sc1snnc1-c1ccccc1 (stereo not given)	n	x	n	x	n	n	n	n	n	u	n	n
O=C(NC(=S)Nc1cnc2ccccc2c1)c1ccccc1	x	21	n	n	n	n	u	0.041	n	0.012	0.022	0.015
CCN(CCO)c1ccc(N=Nc2cc(C)[nH]n2)cc1	x	n	x	n	x	x	x	x	x	x	x	x
CCOc1ccc(NC(=S)Nc2cc(-c3ccccc3)[nH]n2)cc1	n	n	x	x	n	n	x	x	x	x	x	x
O=C(O)/C=C/c1cn(Cc2ccccc2)nc1-c1ccccc1	n	-3.2	x	n	n	n	n	n	u	n	0.015	n
C/C(=N\Nc1nc2ccc(Cl)cc2o1)c1ccccc1	x	10	n	n	x	x	n	n	n	0.013	n	0.015
Cc1ccc(C(=O)NC(=S)NCC2CCCO2)cc1Br (stereo not given)	n	12	n	n	n	n	n	0.022	n	0.028	0.028	n
N#Cc1c(-c2ccc(C(F)(F)F)cc2)cc(-c2ccccc2)[nH]c1=S	n	5	x	n	n	n	0.02	0.022	n	u	0.029	0.024
COc1ccc(Cn2nnnc2C(CC(C)C)N2CCN(c3ccccc3)CC2)cc1 (stereo not given)	n	x	n	n	n	n	n	n	n	n	n	n
Cc1ccc(S(=O)(=O)N(C)c2nc3ccccc3[nH]c2=S)cc1	x	89	x	n	x	x	0.039	0.087	u	0.065	0.065	0.019
O=C(c1ccccc1Cl)N1CCSCC1	x	n	n	n	x	x	x	x	x	x	x	x
O=C(CCn1c(=O)[nH]c2ccsc2c1=O)N(CCc1ccccc1)Cc1ccccc1	n	x	n	x	n	n	n	n	n	n	u	n
COc1ccc(Cn2c(CCCO)nc3ccccc32)cc1OC	n	x	n	n	n	n	x	x	x	x	x	x
O=C1CC(N2CCN(c3cccc(C(F)(F)F)c3)CC2)C(=O)N1c1ccc(F)cc1 (stereo not given)	n	n	x	x	n	n	x	x	x	x	x	x
Cc1cccc(OCc2n[nH]c(=S)n2Cc2ccccc2)c1	x	8.9	n	n	n	65	0.013	0.062	n	0.018	n	0.012
CCOC(=O)c1sc(Nc2nc3c(OC)cccc3s2)nc1C	x	26	n	n	73	n	n	0.012	0.041	0.025	0.038	0.018
Cc1cccc(Nc2n[nH]c(=S)s2)c1C	x	-5.3	x	n	n	n	n	n	0.017	n	0.0074	u
CCC(=O)Nc1nc(-c2ccc3c(c2)OCCO3)cs1	x	x	x	n	n	n	x	x	x	x	x	x
Cc1[nH]n(-c2ccc(Cl)c(Cl)c2)c(=O)c1CCO	x	n	n	n	n	n	x	x	x	x	x	x
Cc1ccc(NC(=O)COC(=O)CCNS(=O)(=O)c2ccc(C)c(C)c2)cc1	n	n	n	x	n	n	x	x	x	x	x	x
CN(C)C(=O)c1snnc1-c1ccccc1	n	n	x	x	n	n	x	x	x	x	x	x
Nc1ccc2nc(SCc3ccccc3F)sc2c1	x	n	n	x	x	x	x	x	x	x	x	x
S=c1[nH]nc(-c2ccc(Cl)cc2)n1/N=C/c1cccs1	x	23	x	n	x	x	n	0.025	0.042	0.03	0.042	0.024
SMILES	INS promoter inh	Cl transport mod	ROMK primary	Insulin prom up	L major viab	WT yeast gro inh	KCC2 sec1	KCC2 bumet counter	KCC2 secondary2	HEK293 Tl flux	KCC2 ouabain	HEK counter2
O=C(O)c1cc(-c2ccc(/C=N/N3C(=O)C4C5C=CC(CC5)C4C3=O)o2)ccc1Cl (stereo not given)	x	-9.7	n	n	n	n	n	u	n	n	n	n
Fc1ccc(NC(=S)Nc2nccs2)cc1	n	77	n	n	n	n	0.03	0.064	u	0.1	0.083	0.026
O=[N+]([O-])c1ccccc1S(=O)(=O)N1CCN(CC2CC=CCC2)CC1 (stereo not given)	x	n	n	n	n	n	x	x	x	x	x	x
COc1ccc(C(=O)Nc2cccc3cccnc23)cc1OC	n	-6.28	n	n	n	n	n	n	n	n	n	n
CCCN(Cc1ccccc1)C(=S)Nc1ccc(F)cc1	x	n	n	n	n	n	x	x	x	x	x	x
CCOc1cc(NC(=S)NCCCN2CCOCC2)c(OCC)cc1NC(=O)c1ccc(OC)cc1	x	n	n	x	n	n	x	x	x	x	x	x
O=C(Nc1cccnc1)c1ccc(NS(=O)(=O)c2cc([N+](=O)[O-])ccc2Cl)cc1	x	x	x	n	x	x	x	x	x	x	x	x
COc1ccc(-c2nnc(SCCC(=O)O)n2-c2ccccc2)cc1OC	n	n	n	n	n	n	x	x	x	x	x	x
Cn1c(=O)c2c(nc(SCC(=O)NCc3ccco3)n2C)n(C)c1=O	n	5.1	n	n	n	n	n	n	n	n	n	n
Cc1cccc(/C=N/NC(=O)C(C)Nc2cccc3ccccc23)n1 (stereo not given)	n	x	n	x	n	n	n	n	n	n	n	n
Cc1ccccc1-c1nc(CS(=O)(=O)CC(=O)NCc2ccccc2)c(C)o1	x	-5	x	n	n	n	n	n	u	n	u	n
CN(C)C(CNC(=O)CCCc1c[nH]c2ccccc12)c1ccco1 (stereo not given)	n	n	x	n	n	n	x	x	x	x	x	x
Cc1ccc(/C=N/n2c(-c3ccc(Cl)cc3)n[nH]c2=S)o1	x	7.9	n	n	x	x	0.016	0.035	n	0.011	n	u
COc1ccc(/C=C2\C(=O)NC(=S)N2C(=O)c2ccc(C)cc2)cc1	n	7.5	n	n	n	n	n	0.021	0.039	0.019	0.028	0.021
CCNC(=S)N=Nc1c(O)[nH]c2ccc(C(C)C)cc12	64.3	10.3	n	n	77.6	n	u	0.0209	n	0.0222	0.026	0.0161
COC(=O)c1ccc2c(=O)n(-c3ccccc3F)c(=S)[nH]c2c1	100.0	5.63	n	n	n	n	n	0.0175	n	0.012	0.0219	0.0126
